Assay outcomes from PubChem BioAssay.
Pf Dd2 growth: Plasmodium falciparum Dd2 growth inhibition; AID 1347417; hit rate 4.3% among 120,000; Potency, µM (top dose mostly 28.9 µM), inactives show at the top dose activity, negative = inhibition, actives largely listed as inhibitors; P. falciparum Dd2 growth, SYBR Green, 72 h; active = well fitted inhibition curve with a large enough effect;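 note: plate controls were DMSO vehicle for no effect and reference drug for full effect; nearly all actives have a fitted effect of over 65% in size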
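Readout: SYBR Green fluorescence, 485 nm excitation, 535 nm emission, after ~16 h lysis at 37C. Before that, Dd2-infected red cells (2.5% hematocrit) grew 72 h with compound, 29 uM top final concentration.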
Active calls of the source: *; i = inactive; [ ] = another dose, or the depositor's remark. Only a selection was taken, and hits are over-represented in it overall. Potency is the fitted concentration of half-maximal effect.

SMILES	Pf Dd2 growth
O=C1CC(c2ccccc2)N(C(=O)NCc2ccccc2)CCCCCN1 (centres undefined)	-2%
COc1ccccc1N1CCN([C@H]2[C@@H]3OC[C@@H](O3)[C@@H](NCc3ccncc3)[C@@H]2O)CC1	-7%[44.1 µM]
CCn1c(C(=O)N2CCC(C(=O)NCCc3ccccc3)CC2)cc2sccc21	-23%
Cc1nccn1CC1(CNc2ncncn2)CC1	6%
O=C(C[C@H]1NC(=O)c2ccccc2NC1=O)Nc1ncn[nH]1	-6%
Cc1ccc(CNC(=O)c2ccc3c(c2)CN(Cc2cc(F)c(F)c(F)c2)CCO3)cc1	-24%
Cc1ccncc1C(=O)N1CCC(N2CC(OCC3CC3)C23CCCCC3)CC1 (centres undefined)	-18%
O=[S+]1([O-])NC2(CCN(Cc3ccc(C(F)(F)F)cc3)CC2)CNc2ccccc21	11µM*
Cc1ccoc1C(=O)N1CCCn2ccnc2C1c1cnn(C)c1 (centres undefined)	-17%
CN1CC(=O)N(c2ccc([N+](=O)[O-])cc2)Cc2c1ncnc2N1CCN(c2ncccn2)CC1	-3%
O=C(C1CC1)N1CCn2c(nnc2[C@@H]2C[C@@H](O)CN2Cc2ccccc2)C1	44%
O=C(CC1N=C2c3ccccc3N=C(SCC(=O)Nc3ccccc3F)N2C1=O)NCc1cccs1 (centres undefined)	4µM*
Cc1ccc(C)c(N2CCN(C(=O)c3cc(C)nc4c3c(C)nn4-c3ccccc3)CC2)c1	8.9µM*
CN(C)c1ccc(C(=O)NC2CCN(c3cc(-c4cccs4)[nH]n3)C2)cc1 (centres undefined)	i
Cc1ccc(C(=O)N2CCC(Oc3ccc(C(N)=O)cn3)CC2)cc1C	i
CN(Cc1ccccc1)C(=O)[C@H]1O[C@H](CCN2CCN(Cc3ccccc3)CC2)CC[C@@H]1O	4.5µM*
Cc1c(C(=O)O)sc2ncnc(N3CCNC(C(=O)O)C3)c12 (centres undefined)	13%
CCc1cccc2c(C(CC(=O)N3CCCC3)c3cccc(Cl)c3)c[nH]c12 (centres undefined)	-3%
CN1CCC(C(=O)N2Cc3ccccc3CC3(CCN(Cc4cccnc4)C3)C2)CC1 (centres undefined)	-24%
O=C(Cc1ccccc1)Nc1sc2c(c1C(=O)Nc1ccccc1Cl)CCCC2	13%
CC(C)CCNC(=O)C1CC(=O)N(c2n[nH]c3cc(Br)ccc23)C1 (centres undefined)	-5%
Cc1ccc(-n2nc(C)c3c(C(=O)Nc4ccccc4C(F)(F)F)cc(C)nc32)cc1	-13%
Cc1ccc2c(CNC3CCCC3)c(C(=O)O)n(Cc3ccc(F)cc3)c2c1	-3%
CC(=O)Nc1ccc(C2(C(=O)N3CCCCCC3)CCC2)cc1	-21%
CNC(=O)[C@@H]1CCCC[C@@H]1c1nc(-c2ccncc2)nn1CCO	3%
SMILES	Pf Dd2 growth
CC(=O)Nc1ccc(CN2C[C@@H](F)[C@@H](OCc3nc4cc(C)c(C)cc4[nH]3)C2)cc1	11µM*
CC(c1ccc(-c2cc(N)ccn2)cc1)N1CCCCC1 (centres undefined)	i
Cc1cc(C(=O)N[C@@H]2CN(Cc3ccccc3)C[C@H]2CN(C)C)n(C)n1	-6%
Cc1ccc(C)c(NC(=O)N2CCCC(c3noc(COc4ccccc4)n3)C2)c1 (centres undefined)	5µM*
COCCN1C(=O)c2cccn2CC1CNC(=O)CC(C)C (centres undefined)	1%
CN(CCC(N)=O)C(=O)C1CCCN1S(=O)(=O)c1ccc(F)cc1 (centres undefined)	23%
CCCS(=O)(=O)N1CCC(F)(c2nc(-c3ccccc3)no2)CC1	-14%
COc1cccc(N2CC(C(=O)NCc3cccc(F)c3)NC2=O)c1 (centres undefined)	-16%[44.1 µM]
COc1cccc(CN2CCCC3(CN[S+](=O)([O-])c4ccccc4N3)C2)c1 (centres undefined)	-12%
CCCC(=O)N1CCN(C2CCN(CCC(C)C)C2=O)CC1 (centres undefined)	0%
Cc1ccc(-c2cn3c(n2)CO[C@@H](CNS(C)(=O)=O)C3)cc1	-1%[44.1 µM]
CCS[C@H]1CCN2C(=O)c3cc(-c4ccccc4F)ccc3NC(=O)[C@H]12	-14%[44.1 µM]
O=C(c1ccc2c(c1)N(Cc1ccccc1)C(=O)c1ccccc1S2(=O)=O)N1CCc2ccccc21	11µM*
COCCn1ncc(N2CCCC(CC(=O)NCc3ccccc3C)C2)cc1=O (centres undefined)	-10%
CCOC(=O)c1ccc(N2C(=O)c3n[nH]c(-c4cccs4)c3C2c2ccc(C(C)(C)C)cc2)cc1 (centres undefined)	7.1µM*
Cc1cccc(CC(=O)N2CCC3(CC2)CC(OCC2CC2)CCO3)c1 (centres undefined)	-5%
c1ccc(-c2cnc([C@@H]3COCCN3Cc3cccnc3)[nH]2)cc1	12%[44.1 µM]
CCOc1ccc(NC(=O)C2CCN(C(=O)N3CC(C)Oc4ccc(Cl)cc43)CC2)cc1 (centres undefined)	13µM*
COc1cc(NC(=O)c2cnc(-c3ccc(C)cc3)nc2-c2ccncc2)cc(OC)c1	-14%
CN(CC1CCOC1)S(=O)(=O)c1ccccc1Br (centres undefined)	i[5.79 µM]
CCOC(=O)c1ccc(Nc2nc3ccccc3n3c(C)nnc23)cc1	-24%
COc1ccc(C(=O)N2CC[C@H]3COC(=O)N3c3cc(C)ccc3C2)cc1	-3%[44.1 µM]
Cc1noc(-c2ccn3c(CNC(=O)c4ccccc4Cl)nnc3c2)n1	0.28µM*
c1ccc2ncc(CN3CC[C@H](c4nc5ccccc5[nH]4)C3)cc2c1	11µM*
COc1ccc(C2c3c(-c4ccc(F)cc4)n[nH]c3C(=O)N2c2ccccc2)cc1OC (centres undefined)	-4%
SMILES	Pf Dd2 growth
Cn1nccc1OCc1cn2c(=O)n(C)cc(-c3cccc(C(F)(F)F)c3)c2n1	-16%[44.1 µM]
COc1ccc(-n2cc(CN3CCCC(CO)C3)c(-c3cccc(F)c3)n2)cc1 (centres undefined)	13µM*
N#Cc1ccc(CN2CC3(C2)NC(=O)c2ccccc2O3)cc1	i
COc1ccc(S(=O)(=O)N2CCC(C(=O)Nc3ccc(Oc4ccccc4)cc3)CC2)cc1	-5%
C=CCN1CC2(CCC1=O)CCN(Cc1cccc(C#N)c1)CC2	-23%
CCOC(=O)C1(Cc2ccccc2)CCCN(S(=O)(=O)c2cccs2)C1 (centres undefined)	-2%
CCNC(=O)N1CCC(Oc2ccccc2-c2nc(-c3cnccn3)no2)C1 (centres undefined)	-20%
COc1ccccc1N1CCN(C(=O)CSc2n[nH]c(-c3ccccc3)n2)CC1	-2%
Cn1c(=O)c2c(nc(SCC(=O)Nc3ccccc3)n2Cc2ccccc2F)n(C)c1=O	-2%
Cc1cc(C)c(/C=C/c2onc(C)c2S(=O)(=O)N2CCC(C(=O)NCc3ccco3)CC2)c(C)c1	11µM*
COc1ccc(-c2noc(C(=O)O)c2[C@@H](C)NC(=O)Nc2cccnc2)cc1	-3%[44.1 µM]
CCN1C(=O)CCN(C(=O)Nc2ccc(C)c(C)c2)CC12CCOCC2	-4%
COc1cccc(CN2CCCC(N3CCN(c4cccc(C(F)(F)F)c4)CC3)C2)c1O (centres undefined)	0.4µM*
c1ccc2ncc(CNC[C@H]3COCc4nc5ccccc5n43)cc2c1	-26%[44.1 µM]
O=C1CCN(C(=O)[C@H](Cc2ccccc2)NC(=O)c2cccs2)CCCOCCN1	7%
Cc1ccsc1CN1CCc2nc(N(C)Cc3cccnc3)[nH]c(=O)c2CC1	i[5.79 µM]
CCOc1cccc(-c2nc(C3CCOC3)no2)c1 (centres undefined)	15%
Cn1cnc(C(=O)N2CCCN(S(=O)(=O)c3ccccc3)CCC(=O)NCC2)c1	-6%
CN1CCC(CNC(=O)c2cc(-c3ccc(F)cc3)cc3ncn(C)c23)CC1=O (centres undefined)	6%[44.1 µM]
